The results in this text go back to PubChem BioAssay (NCI).

Compounds without any hit were thinned out: in the full panel of roughly 79,000, 15% have a hit. A number with no mark means an inactive call. Active and inactive are the calls of the source. Cut-off read from the data, not from the text of the source: active = growth inhibition above about 70%; inactive = the rest.

A short description of test [1]: NCI Yeast Anticancer Drug Screen. Data for the rad50 strain (AID 155).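 Note: 0% = growth of vehicle-only cultures of the same strain.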 The conditions noted are these: S. cerevisiae rad50 strain growth inhibition, hits give high values. In outline: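 Relative growth inhibition (compound vs vehicle) was measured in yeast with a defined repair-gene alteration.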
A short description of test [2]: NCI Yeast Anticancer Drug Screen. Data for the mec2-1 strain (AID 157). The conditions noted are these: S. cerevisiae mec2-1 strain, hits give high values. In outline:
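Using mec2-1 yeast: add compound, measure growth, express inhibition versus vehicle-treated cultures.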

A short description of test [3]: NCI Yeast Anticancer Drug Screen. Data for the sgs1 mgt1 strain (AID 161).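 Note: 0% = growth of cultures given vehicle only.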 The following applies: S. cerevisiae sgs1 mgt1 strain, hits give high values. In outline: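 This yeast growth screen uses a strain with defined DNA-repair lesions; compound-treated growth is compared with vehicle-treated growth.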
A short description of test [4]: NCI Yeast Anticancer Drug Screen. Data for the bub3 strain (AID 167). The following applies: S. cerevisiae bub3 mutant strain, hits give high values. Put shortly: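 Screening used yeast with an engineered genetic alteration affecting cell cycle control. Compound-exposed cultures were compared with vehicle cultures, and reduced growth was taken as inhibition.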
A short description of test [5]: NCI Yeast Anticancer Drug Screen. Data for the mlh1 rad18 strain (AID 175). The conditions noted are these: S. cerevisiae mlh1 rad18 strain growth inhibition, hits give high values. In outline: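 Steps: expose repair-defective yeast to compound; measure growth; express inhibition against vehicle-treated controls.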
Test [6] in a line: NCI Yeast Anticancer Drug Screen. Data for the cln2 rad14 strain (AID 165).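 Note: 0% = growth equal to vehicle treated cultures.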 The following applies: S. cerevisiae cln2 rad14 strain, hits give high values. Put shortly:
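Yeast strain cln2 rad14, bearing defects in cell cycle control and DNA repair, serves as the test system; values reflect growth inhibition compared with vehicle.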

Setting [7] is: at 5.0 µM (retest, dose inferred, filed as 0.5).
Setting [8] is: at 50.0 µM (retest, dose inferred, filed as 5.0).

Take `COc1cc(OC)c(/C=C/c2c3ccccc3cc[n+]2C)c(OC)c1`: the growth inhibition in test [1] (setting [7]) is 66%; in test [1] (setting [8]), 77% (active); in test [1] (at 50.0 µM), 61.6%; in test [2] (setting [7]), 33%; in test [2] (setting [8]), 54%; in test [2] (at 50.0 µM), 49.5%. The growth inhibition in test [3] (setting [7]) is 67%; in test [3] (setting [8]), 84% (active); in test [3] (at 50.0 µM), 69.5%; in test [4] (setting [7]), 67%; in test [4] (setting [8]), 79% (active); in test [4] (at 50.0 µM) it was 59.3%. Moreover, the growth inhibition in test [5] (setting [7]) was 50%; in test [5] (setting [8]), 68%; in test [5] (at 50.0 µM), 54.1%.
Regarding `COC(=O)c1ccc(Cl)c(NN)c1`, the growth inhibition in test [1] (setting [7]) was 49%; in test [1] (setting [8]), 66%; in test [1] (at 50.0 µM), 90.4% (active); in test [2] (setting [7]), 29%; in test [2] (setting [8]), 59%; in test [2] (at 50.0 µM), 92.8% (active). For the same compound, the growth inhibition in test [3] (setting [7]) was 86% (active); in test [3] (setting [8]) it was 98% (active); in test [6] (setting [7]) it was 61%; in test [6] (setting [8]), 99% (active); in test [4] (setting [7]), 93% (active); in test [4] (setting [8]) it was 99% (active). Also, the growth inhibition in test [5] (setting [7]) is 38%; in test [5] (setting [8]) it was 42%; in test [5] (at 50.0 µM) it was 88.7% (active).
On to `CCCOC1N(c2ccc(C)cc2)NC(=O)C1(C)C` (stereo not given), for which the growth inhibition in test [1] (setting [7]) was 86% (active); in test [1] (setting [8]), 95% (active); in test [1] (at 50.0 µM) it was 83% (active); in test [2] (setting [7]) it was 82% (active); in test [2] (setting [8]), 94% (active); in test [2] (at 50.0 µM) it was 56.6%. Also, the growth inhibition is 33% in test [3] (setting [7]); 96% (active) in test [3] (setting [8]); 50% in test [6] (setting [7]); 95% (active) in test [6] (setting [8]); 49% in test [4] (setting [7]); 93% (active) in test [4] (setting [8]). The growth inhibition was 65% in test [5] (setting [7]), 99% (active) in test [5] (setting [8]) and 68.1% in test [5] (at 50.0 µM).
Consider `O=[N+]([O-])CC(O)c1ccccc1` (stereo not given), for which the growth inhibition in test [1] (setting [7]) was 4%; in test [1] (setting [8]), 26%; in test [1] (at 50.0 µM), 98.4% (active); in test [2] (setting [7]) it was -1%; in test [2] (setting [8]) it was -3%; in test [2] (at 50.0 µM), 52.2%. Moreover, the growth inhibition is -2% in test [3] (setting [7]); 1% in test [3] (setting [8]); 50.2% in test [3] (at 50.0 µM); -2% in test [6] (setting [7]); -1% in test [6] (setting [8]); 98.6% (active) in test [6] (at 50.0 µM). In addition, the growth inhibition was -2% in test [5] (setting [7]), 4% in test [5] (setting [8]) and 51.9% in test [5] (at 50.0 µM).
For `COC(=O)[C@]1(C)CCC[C@@]2(C)[C@@H]3C[C@@H]4[C@H]5C[C@@]3(CC[C@@H]21)C[C@@]45C`, the growth inhibition in test [1] (setting [7]) is 31%; in test [1] (setting [8]) it was 99% (active); in test [1] (at 50.0 µM), 92.2% (active); in test [2] (setting [7]), 28%; in test [2] (setting [8]) it was 99% (active); in test [2] (at 50.0 µM), 93.5% (active). For the same compound, the growth inhibition in test [3] (setting [7]) was 34%; in test [3] (setting [8]), 99% (active); in test [3] (at 50.0 µM), 93.7% (active); in test [6] (setting [7]), 31%; in test [6] (setting [8]) it was 99% (active); in test [6] (at 50.0 µM) it was 92.3% (active). In addition, the growth inhibition in test [4] (setting [7]) is 32%; in test [4] (setting [8]), 100% (active); in test [4] (at 50.0 µM) it was 92.2% (active); in test [5] (setting [7]), 37%; in test [5] (setting [8]), 99% (active); in test [5] (at 50.0 µM), 86.8% (active).
Take `O=C1C=CC(=O)N1C1CCCCCCCCCCC1`: the growth inhibition in test [1] (setting [7]) is 32%; in test [1] (setting [8]), 66%; in test [1] (at 50.0 µM), 83.5% (active); in test [2] (setting [7]) it was 46%; in test [2] (setting [8]), 58%; in test [2] (at 50.0 µM) it was 86% (active). The growth inhibition in test [3] (setting [7]) is 44%; in test [3] (setting [8]), 98% (active); in test [6] (setting [7]), 56%; in test [6] (setting [8]), 98% (active); in test [4] (setting [7]) it was 71% (active); in test [4] (setting [8]), 97% (active). Also, the figures for the growth inhibition in test [5] (setting [7]), in test [5] (setting [8]) and in test [5] (at 50.0 µM) were 30%, 61% and 79.4% (active), respectively.
For the compound `CCCCCCCCCCCCSC(=N)N`, the growth inhibition in test [1] (setting [7]) was 86% (active); in test [1] (setting [8]), 98% (active); in test [1] (at 50.0 µM), 51.3%; in test [2] (setting [7]), 21%; in test [2] (setting [8]) it was 99% (active); in test [2] (at 50.0 µM), 99% (active). Besides, the growth inhibition is 84% (active) in test [3] (setting [7]); 98% (active) in test [3] (setting [8]); 46.5% in test [3] (at 50.0 µM); 20% in test [6] (setting [7]); 98% (active) in test [6] (setting [8]); 97.2% (active) in test [6] (at 50.0 µM). Moreover, the growth inhibition was 49% in test [5] (setting [7]), 99% (active) in test [5] (setting [8]) and 64.2% in test [5] (at 50.0 µM).
On to `Oc1ccc(Br)cc1Sc1cc(Br)ccc1O`, for which the growth inhibition in test [1] (setting [7]) is 6%; in test [1] (setting [8]), 99% (active); in test [1] (at 50.0 µM), 87.9% (active); in test [2] (setting [7]), 28%; in test [2] (setting [8]) it was 99% (active); in test [2] (at 50.0 µM) it was 99.7% (active). Moreover, the growth inhibition in test [3] (setting [7]) is 26%; in test [3] (setting [8]) it was 100% (active); in test [3] (at 50.0 µM), 99.7% (active); in test [6] (setting [7]), 14%; in test [6] (setting [8]), 98% (active); in test [6] (at 50.0 µM), 99.4% (active). The figures for the growth inhibition in test [5] (setting [7]), in test [5] (setting [8]) and in test [5] (at 50.0 µM) were 53%, 99% (active) and 99.5% (active), respectively.
Consider `CCN1/C(=C/C(C)=C/c2sc3ccc4ccccc4c3[n+]2CC)Sc2ccc3ccccc3c21`, for which the growth inhibition in test [1] (setting [7]) is 28%; in test [1] (setting [8]) it was 30%; in test [1] (at 50.0 µM) it was 79.8% (active); in test [2] (setting [7]) it was 30%; in test [2] (setting [8]), 36%; in test [2] (at 50.0 µM), 82% (active). For the same compound, the growth inhibition in test [3] (setting [7]) was -7%; in test [3] (setting [8]) it was 42%; in test [3] (at 50.0 µM), 81.7% (active); in test [4] (setting [7]) it was 43%; in test [4] (setting [8]) it was 10%; in test [4] (at 50.0 µM) it was 73.2% (active). In addition, the values for the growth inhibition in test [5] (setting [7]), in test [5] (setting [8]) and in test [5] (at 50.0 µM) were 41%, 35% and 69.9%, respectively.
As to `CC1(c2ccc(O)cc2)CCC(C(C)(C)c2ccc(O)cc2)CC1` (stereo not given), the growth inhibition in test [1] (setting [7]) was 41%; in test [1] (setting [8]), 99% (active); in test [1] (at 50.0 µM) it was 90.5% (active); in test [2] (setting [7]), 46%; in test [2] (setting [8]), 100% (active); in test [2] (at 50.0 µM), 91.9% (active). The growth inhibition in test [3] (setting [7]) was 80% (active); in test [3] (setting [8]), 97% (active); in test [6] (setting [7]), 60%; in test [6] (setting [8]), 97% (active); in test [4] (setting [7]), 89% (active); in test [4] (setting [8]) it was 96% (active). The growth inhibition in test [5] (setting [7]) was 44%; in test [5] (setting [8]) it was 100% (active); in test [5] (at 50.0 µM), 91.1% (active).
As for `C=[CH][Sn]([CH]=C)([O]c1cccc2cccnc12)[O]c1cccc2cccnc12`, the growth inhibition in test [1] (setting [7]) was 27%; in test [1] (setting [8]), 36%; in test [1] (at 50.0 µM), 87.3% (active); in test [2] (setting [7]), 25%; in test [2] (setting [8]) it was 34%; in test [2] (at 50.0 µM), 92.7% (active). Besides, the growth inhibition in test [3] (setting [7]) is 91% (active); in test [3] (setting [8]) it was 98% (active); in test [3] (at 50.0 µM), 82.8% (active); in test [4] (setting [7]), 87% (active); in test [4] (setting [8]) it was 98% (active); in test [4] (at 50.0 µM), 89.8% (active). Besides, the figures for the growth inhibition in test [5] (setting [7]), in test [5] (setting [8]) and in test [5] (at 50.0 µM) were 30%, 60% and 87.7% (active), respectively.
Consider `CCOC(=O)c1[nH]c(C#N)c(C(=O)OCC)c1C`, for which the growth inhibition in test [1] (setting [7]) was 6%; in test [1] (setting [8]), 76% (active); in test [1] (at 50.0 µM) it was 4.15%; in test [2] (setting [7]) it was 1%; in test [2] (setting [8]) it was 23%; in test [2] (at 50.0 µM), 26.4%. Moreover, the growth inhibition in test [3] (setting [7]) was 3%; in test [3] (setting [8]), 17%; in test [3] (at 50.0 µM), 33.8%; in test [5] (setting [7]), 4%; in test [5] (setting [8]), 66%; in test [5] (at 50.0 µM) it was 10%.
